Assay [1] addresses Aromatase (Homo sapiens) (UniProt P11511). Briefly: qHTS assay to identify aromatase inhibitors (AID 743083). Note: nearly all actives have a fitted effect of over 55% in size. Note: potency is the fitted concentration of half-maximal effect.
The target of assay [2] is Aryl hydrocarbon receptor (Homo sapiens) (UniProt P35869). As to the kind of experiment: qHTS assay to identify small molecule that activate the aryl hydrocarbon receptor (AhR) signaling pathway (AID 743085).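 Note: HG2L7.5c1 human HepG2 liver cells with stably integrated DRE-driven firefly reporter; series mostly up to about 70 µM; nearly all actives have a fitted effect of over 15% in size.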 The method in brief:
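Cell line HG2L7.5c1 (human hepatoma, 20× DRE-luc). Plated, 5 h 37C, compound/DMSO added, 24 h 37C. CellTiter-Fluor 30 min 37C → fluorescence; then ONE-Glo 30 min RT → luminescence.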

Assay [3] is described as follows: qHTS assay to identify small molecule agonists of H2AX (AID 1224845; active = well fitted activation curve with a large enough effect in the signal ratio in the repeat runs, not every such curve was filed as active; the % refers to the signal ratio; note: potency is the fitted concentration of half-maximal effect). Put shortly: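 Wild-type CHO-K1 cells, plated overnight, exposed 3hr at 37C to 15 concentrations (0.76% DMSO final). Lysed, then HTRF anti-pH2AX (S139) cryptate and anti-H2AX-d2 antibodies, 24 hr room temperature; 665/620 nm emission read.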
Background: qHTS replaces the single test concentration by a dilution series.

A short description of assay [4]: A CellTox Green Cytotoxicity Assay to monitor cytotoxicity in HEK293 cells - 0 hour (AID 1224869). Note: nearly all actives have a fitted effect of over 50% in size. Note: potency is the fitted concentration of half-maximal effect. The method in brief: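 Fluorescence from a DNA-binding dye excluded by viable cells was measured repeatedly in the same HEK293 wells (600 cells/well) during continuous compound exposure at 37 C. Each assay gives one read point: 0, 8, 16, 24, 32 or 40 h.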
The nature of assay [5]: A CellTox Green Cytotoxicity Assay to monitor cytotoxicity in HepG2 cells - 0 hour (AID 1224882). Note: nearly all actives have a fitted effect of over 35% in size. Note: potency is the fitted concentration of half-maximal effect. Put shortly: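 Real-time cytotoxicity: fluorescence of a cell-impermeant cyanine dye binding DNA of dead HepG2 cells, measured repeatedly (0–40 h) during compound exposure at 37 C. Cells seeded 600/well with reagent, dosed after 5 h.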
The nature of assay [6]: qHTS assay to identify small molecule antagonists of the estrogen receptor alpha (ER-alpha) signaling pathway using the BG1 cell line in the presence of 0.1 nM 17-beta-estradiol - cell viability counter screen (AID 1259241). Note: nearly all actives have a fitted effect of over 40% in size. Note: potency is the fitted concentration of half-maximal effect. The method in brief:
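VM7Luc4E2, 4,000 cells/well, phenol red-free medium + 10% charcoal-stripped FBS; 24 hr plating; cpd + 0.1 nM E2 final, 22 hr 37C/5% CO2; CellTiter-Fluor 30 min, fluorescence.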

Assay [7] is described as follows: qHTS assay to identify small molecule HDAC inhibitors (AID 1259364). Note: top concentration of the series differs between compounds; nearly all actives have a fitted effect of over 45% in size. Put shortly: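 Luminescence read after 30 min room-temperature HDAC-Glo incubation measures cellular class I/II HDAC activity. Compounds were applied for 2 hr at 37 C to HCT-116 wild-type cells seeded the day before.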
The nature of assay [8]: Caspase-3/7 induction in HepG2 cells by small molecules, qHTS assay (AID 1346978). Note: nearly all actives have a fitted effect of over 15% in size. Note: potency is the fitted concentration of half-maximal effect. The method in brief:
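Wild-type HepG2 cells, 2,000/well, settled 5 hr at 37 C and 5% CO2, then compound-treated for 17 hr; caspase-3/7 activity read by luminescent Caspase-Glo 3/7 after 30 min at room temperature.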

Assay [9] is described as follows: Caspase-3/7 induction in CHO-K1 cells by small molecules, qHTS assay (AID 1346980). Note: nearly all actives have a fitted effect of over 15% in size. The method in brief: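 Wild-type CHO-K1 cells exposed to compounds for 17hr at 37 C, 5% CO2. Caspase-3/7 activity then measured by Caspase-Glo 3/7 luminescence after 30min at room temperature.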
The target in assay [10] is Acetylcholinesterase (Homo sapiens) (UniProt P22303). As to the kind of experiment: Acetylcholinesterase (AChE) small molecule antagonists: colormetric cell-based qHTS assay (AID 1347395; calls by dose curve; note: nearly all actives have a fitted effect of over 30% in size). The method in brief:
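Colorimetric read-out: DTNB detects thiocholine released when cellular AChE in SH-SY5Y cells hydrolyses acetylthiocholine. Cells attached overnight, received compound for 30 min at 37 C, then substrate mix for 90 min at 37 C.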

For assay [11] the target is unchanged. As to the kind of experiment: Acetylcholinesterase (AChE) small molecule antagonists: enzyme-based qHTS assay (AID 1347397; calls by dose curve; note: nearly all actives have a fitted effect of over 55% in size; note: potency is the fitted concentration of half-maximal effect). The note with it: Potency: AChE enzyme activity inhibition; outcome: AChE enzyme activity inhibition. Put shortly:
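In this quantitative HTS, compounds from the Tox21 10K collection were preincubated 30 min at ambient temperature with recombinant human AChE dispensed at 50 mU/mL. Hydrolysis of acetylthiocholine was then followed for 10 min by DTNB colour development.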

The target is the same in assay [12]. Briefly: Acetylcholinesterase (AChE) small molecule antagonists: fluorescence cell-based qHTS assay (AID 1347398; calls by dose curve; note: nearly all actives have a fitted effect of over 50% in size). The note with it: Potency: AChE activity; outcome: AChE activity. Put shortly: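 Cells (SH-SY5Y) attached overnight, were dosed with compound or DMSO vehicle for 30 min at 37 C, and then incubated 40 min at room temperature with acetylthiocholine and Thiolite Green; green fluorescence indexed AChE activity.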

The target is the same in assay [13]. As to the kind of experiment: Acetylcholinesterase (AChE) small molecule antagonists: enzyme-based qHTS assay with human liver microsomes (AID 1347399; calls by dose curve; note: nearly all actives have a fitted effect of over 60% in size). The note with it: Potency: qHTS inhibition; outcome: qHTS inhibition. Put shortly: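 Recombinant human AChE (50 mU/mL in the enzyme mix) and human liver microsomes (0.25 mg/mL final) were preincubated with compound and NADPH (0.25 mg/mL final) for 30 min at 37 C. Acetylthiocholine/DTNB was then added; thiocholine was read colorimetrically after 10 min at room temperature.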

The target in assay [14] is Cytochrome P450 1A2 (Homo sapiens) (UniProt P05177). As to the kind of experiment: Cytochrome P450 Family 1 Subfamily A Member 2 (CYP1A2) small molecule antagonists: luciferase reporter qHTS assay (AID 1671199). Note: nearly all actives have a fitted effect of over 50% in size. Note: potency is the fitted concentration of half-maximal effect. Put shortly: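 Luminescence from luciferin formed by CYP1A2 from a proluciferin substrate, read 20 min after detection reagent. Compound was pre-incubated 10 min with enzyme-substrate, and reaction started with NADPH regeneration solution for 1 h at room temperature; furafylline control.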
Background: A reporter such as luciferase makes a cellular process visible.

Assay [15] can be described thus: qHTS assay to identify small molecule antagonists of the estrogen related receptor (ERR) signaling pathway - cell viability counter screen (AID 1224818).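 Note: series mostly up to about 46 µM; viability measured after 17.5 h of compound exposure.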 Put shortly:
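Cytotoxicity counter screen: fluorescence from CellTiter-Fluor, added after 17.5 h compound exposure at 37 C and read 30 min later. ERR cell line seeded at 2,000 cells/well, preincubated 6 h before dosing.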

A short description of assay [16]: qHTS assay to identify small molecule antagonists of the estrogen related receptor (ERR) signaling pathway (AID 1224819; note: series mostly up to about 46 µM; nearly all actives have a fitted effect of over 50% in size). Put shortly:
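LOPAC library screened for antagonism as reduced One-Glo luminescence in ERR reporter cells (2,000/well). Compounds were added after 6 h pre-incubation and left 18 h at 37C; reading followed a 30 min room-temperature reagent step.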

Assay [17] can be described thus: qHTS assay to identify small molecule agonists of the estrogen related receptor (ERR) signaling pathway (AID 1224820). The method in brief: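 After 6 h plating (2,000 cells/well) and 18 h compound treatment at 37 C, ERR cells were lysed with One-Glo and luminescence read after 30 min at room temperature.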
The subject of assay [18] is estrogen-related receptor alpha (ERRalpha) with PGC-1alpha coactivator, human. Briefly: qHTS assay to identify small molecule antagonists of the estrogen related receptor signaling pathway with the pleiotropic PPARgamma coactivator (PGC) (AID 1224821; calls by dose curve). Put shortly:
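Luminescence from One-Glo luciferase reagent (30 min, room temperature) measured after 18 h compound treatment at 37 °C. Cells carry the PGC/ERR reporter and were seeded 6 h prior to dosing.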

The nature of assay [19]: qHTS assay to identify small molecule antagonists of the estrogen related receptor signaling pathway with the pleiotropic PPARgamma coactivator (PGC) cell viability counter screen (AID 1224822; note: series mostly up to about 46 µM). The method in brief:
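Viability counter-screen read by fluorescence intensity after 30 min with CellTiter-Fluor at 37 C; PGC/ERR reporter cells were exposed to compounds for 17.5 h at 37 C following a 6 h preincubation.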

Assay [20] in a line: qHTS assay to identify small molecule agonists of the estrogen related receptor signaling pathway with the pleiotropic PPARgamma coactivator (PGC) (AID 1224823). The method in brief:
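Luminescence from One-Glo reagent (30 min, room temperature) was read after 18 h compound treatment at 37 C of PGC/ERR cells plated 6 h beforehand; compounds delivered in DMSO by pin tool.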

Among the data in PubChem BioAssay (Tox21) are Potency and outcome values, retold here.

Several values for one entry are separate records, joined by “and”; a condition that tells them apart may be missing. Equal values may be shown once. Inconclusive results are not listed. A structure can be active in one record and inactive in another. Activity calls are given as the source filed them. Unless noted, calls come from the whole dose curve; as a rule, active = well fitted curve in the direction sought with a large enough effect in the repeat runs; inconclusive = weak or mixed curves; inactive = no such curve, though single readings can be large; an effect the other way counts as inactive or inconclusive.

Sequence of Aromatase (Homo sapiens) (P11511 whole entry, looked up): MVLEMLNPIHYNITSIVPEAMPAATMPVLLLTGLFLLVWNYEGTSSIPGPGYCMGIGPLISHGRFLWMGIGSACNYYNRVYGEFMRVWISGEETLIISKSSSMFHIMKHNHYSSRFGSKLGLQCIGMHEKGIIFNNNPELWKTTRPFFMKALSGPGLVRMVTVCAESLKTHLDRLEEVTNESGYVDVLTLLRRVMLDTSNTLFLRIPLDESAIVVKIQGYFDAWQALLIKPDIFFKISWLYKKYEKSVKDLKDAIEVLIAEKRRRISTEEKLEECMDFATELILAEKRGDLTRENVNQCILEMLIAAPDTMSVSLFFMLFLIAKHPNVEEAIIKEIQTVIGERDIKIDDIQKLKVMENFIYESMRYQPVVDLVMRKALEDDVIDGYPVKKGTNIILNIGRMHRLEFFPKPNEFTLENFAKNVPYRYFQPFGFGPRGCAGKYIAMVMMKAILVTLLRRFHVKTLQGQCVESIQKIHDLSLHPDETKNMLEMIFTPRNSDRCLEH
Sequence of Acetylcholinesterase (Homo sapiens) (P22303 whole entry, looked up): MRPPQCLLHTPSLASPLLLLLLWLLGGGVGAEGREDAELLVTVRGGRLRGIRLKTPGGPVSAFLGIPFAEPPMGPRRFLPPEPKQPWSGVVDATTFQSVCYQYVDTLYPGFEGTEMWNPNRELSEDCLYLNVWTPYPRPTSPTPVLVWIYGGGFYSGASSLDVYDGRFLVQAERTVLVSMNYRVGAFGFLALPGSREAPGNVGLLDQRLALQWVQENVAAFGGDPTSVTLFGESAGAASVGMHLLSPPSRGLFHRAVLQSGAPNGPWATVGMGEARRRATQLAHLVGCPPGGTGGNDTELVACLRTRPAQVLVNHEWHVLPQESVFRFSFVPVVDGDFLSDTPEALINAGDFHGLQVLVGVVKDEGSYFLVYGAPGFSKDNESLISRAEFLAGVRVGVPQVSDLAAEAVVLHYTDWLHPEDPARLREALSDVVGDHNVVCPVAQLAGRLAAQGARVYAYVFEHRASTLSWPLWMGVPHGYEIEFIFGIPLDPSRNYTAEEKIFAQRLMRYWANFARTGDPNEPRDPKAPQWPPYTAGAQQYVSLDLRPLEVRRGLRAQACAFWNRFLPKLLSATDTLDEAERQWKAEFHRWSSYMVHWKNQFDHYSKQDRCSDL
Sequence of Aryl hydrocarbon receptor (Homo sapiens) (P35869 whole entry, looked up): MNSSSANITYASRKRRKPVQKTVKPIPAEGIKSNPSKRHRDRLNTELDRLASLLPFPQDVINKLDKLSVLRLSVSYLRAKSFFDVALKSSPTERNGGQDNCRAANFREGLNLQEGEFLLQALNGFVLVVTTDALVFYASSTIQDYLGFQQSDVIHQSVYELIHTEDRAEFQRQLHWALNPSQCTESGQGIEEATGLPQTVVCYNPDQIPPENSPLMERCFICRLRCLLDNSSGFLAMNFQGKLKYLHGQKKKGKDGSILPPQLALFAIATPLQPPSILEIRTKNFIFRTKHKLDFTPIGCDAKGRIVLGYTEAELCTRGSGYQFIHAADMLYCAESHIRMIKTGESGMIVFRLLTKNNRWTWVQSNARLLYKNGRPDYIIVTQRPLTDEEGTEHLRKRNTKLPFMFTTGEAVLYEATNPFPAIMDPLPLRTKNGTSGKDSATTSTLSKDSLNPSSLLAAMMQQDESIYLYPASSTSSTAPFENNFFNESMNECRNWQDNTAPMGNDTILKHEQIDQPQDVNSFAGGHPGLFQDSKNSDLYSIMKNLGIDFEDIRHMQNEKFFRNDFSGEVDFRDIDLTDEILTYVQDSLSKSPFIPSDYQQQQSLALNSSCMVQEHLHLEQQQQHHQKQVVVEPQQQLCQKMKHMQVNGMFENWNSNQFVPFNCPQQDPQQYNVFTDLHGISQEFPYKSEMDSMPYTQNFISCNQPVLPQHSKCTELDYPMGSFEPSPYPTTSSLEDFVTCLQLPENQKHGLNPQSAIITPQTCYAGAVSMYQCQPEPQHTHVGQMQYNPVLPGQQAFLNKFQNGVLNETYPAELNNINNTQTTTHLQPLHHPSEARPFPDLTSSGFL
Sequence of Cytochrome P450 1A2 (Homo sapiens) (P05177 whole entry, looked up): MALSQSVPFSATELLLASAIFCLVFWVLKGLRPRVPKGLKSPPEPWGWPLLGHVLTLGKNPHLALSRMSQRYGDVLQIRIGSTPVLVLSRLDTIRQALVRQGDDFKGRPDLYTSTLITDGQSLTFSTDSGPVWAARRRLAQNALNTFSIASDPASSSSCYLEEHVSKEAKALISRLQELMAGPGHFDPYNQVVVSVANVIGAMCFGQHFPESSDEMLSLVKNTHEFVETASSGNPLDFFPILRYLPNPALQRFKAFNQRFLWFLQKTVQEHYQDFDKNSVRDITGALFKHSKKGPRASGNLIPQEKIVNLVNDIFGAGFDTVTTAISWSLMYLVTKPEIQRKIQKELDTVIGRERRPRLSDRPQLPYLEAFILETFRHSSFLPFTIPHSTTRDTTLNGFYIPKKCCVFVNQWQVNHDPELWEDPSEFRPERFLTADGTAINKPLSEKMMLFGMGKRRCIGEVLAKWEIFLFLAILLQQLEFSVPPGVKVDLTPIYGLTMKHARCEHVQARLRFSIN

Take `O=C1C(I)=CC(=C(c2cc(I)c(O)c(I)c2)c2ccccc2C(=O)O)C=C1I`: the Potency entry in assay [1], in assay [2], in assay [3], in assay [4], in [5] and in assay [6] was “inactive” each time. The Potency entry in assay [8], in assay [10], in [12], in assay [13] and in assay [14] was “inactive” each time. The outcome in assay [7] and in assay [9] was inactive. Moreover, the Potency in [11] is 34.7 µM (active).

Regarding `OCC(c1ccc(Cl)cc1)c1ccc(Cl)cc1`, the Potency in assay [1] is 30.6 µM (active); in assay [14], 35.6 µM (active). In addition, the Potency result in [2], in assay [3], in assay [4], in assay [5], in assay [6] and in [10] was “inactive” in each case. The Potency entry in [11], in assay [12] and in assay [13] was “inactive” throughout. The molecule was called inactive in assay [7] and in [9].

Consider `O=C(Nc1ccccc1-c1ccc(Cl)cc1)c1cccnc1Cl`, for which the Potency entry in [2], in [15], in assay [16], in [17], in assay [18] and in assay [19] was “inactive” each time. In addition, the Potency result in [20], in assay [3], in assay [6], in [8], in assay [10] and in assay [12] was “inactive” in each case. The Potency entry in assay [13] was “inactive”. Further, the Potency is 46.3 µM (active) in assay [4], 41.2 µM (active) in assay [5] and 8.42 µM (active) in assay [14]. Besides, the call in assay [7] and in assay [9] was inactive.

For the molecule `CCC(C)=O`, the Potency result in assay [1], in assay [3], in assay [10], in assay [11], in [12] and in assay [13] was “inactive” throughout.

For the molecule `CC1COC(Cn2cncn2)(c2ccc(Oc3ccc(Cl)cc3)cc2Cl)O1` (centres undefined), the Potency is 30.6 µM (active) in assay [1] and 25.2 µM (active) in assay [14]. Besides, the Potency entry in assay [2], in [4], in [5], in assay [6], in assay [8] and in assay [10] was “inactive” in each case. In addition, the Potency result in assay [11], in [12] and in assay [13] was “inactive” throughout. For the same molecule, the molecule was classed as inactive in [7] and in [9].

Consider `O=C(c1ccc(Cl)cc1)c1ccc(Cl)cc1`, for which the Potency result in [8], in assay [10], in assay [11], in assay [12] and in assay [13] was “inactive” each time.

In the case of `COc1ccc(C(c2ccc(OC)cc2)C(Cl)(Cl)Cl)cc1`, the Potency entry in assay [1], in [15], in [16], in assay [17], in assay [18] and in assay [19] was “inactive” each time. For the same molecule, the Potency result in [20], in assay [4], in [5], in assay [6], in assay [8] and in assay [10] was “inactive” in each case. Moreover, the Potency result in [11], in [12] and in assay [13] was “inactive” each time. In addition, the call in assay [9] was inactive. In addition, the Potency in [14] is 25 µM (active).

With `CC(c1ccccc1)(c1ccc(O)cc1)c1ccc(O)cc1`, the Potency result in assay [4], in [5], in [6], in assay [10], in assay [12] and in assay [13] was “inactive” throughout. In addition, in assay [14], the Potency entry was “inactive”. Besides, the outcome in [7] and in assay [9] was inactive.

As to `CN1CSC(=S)N(C)C1`, the Potency in assay [1] was 4.83 µM (active) and 3.85 µM (active); in assay [3] it was 4.48 µM (active); in [6], 17.1 µM (active); in [8], 7.66 µM (active); in assay [14], “inactive and 39.8 µM (active)”. In addition, the Potency entry in [2], in assay [4], in [5], in [10], in [11] and in assay [12] was “inactive” throughout. Further, in assay [13], the Potency entry was “inactive”. Besides, the molecule was called inactive in assay [7] and in assay [9].
